# Data as given in ChEMBL document CHEMBL1961873, “Compounds: GSK PKIS; Assays: Nanosyn kinase panel” (2012).
# Key:
# [1] = biological target: Sphingosine kinase 1 (Homo sapiens) (UniProt Q9NYA1); conditions: at 1 µM;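 further: mean SPHK1 inhibition value reported from the GSK PKIS kinase panel screen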
# [2] = biological target: T1, Sphingosine kinase 2 (Homo sapiens) (UniProt Q9NRA0); conditions: at 0.1 µM
# T1 sequence (whole entry): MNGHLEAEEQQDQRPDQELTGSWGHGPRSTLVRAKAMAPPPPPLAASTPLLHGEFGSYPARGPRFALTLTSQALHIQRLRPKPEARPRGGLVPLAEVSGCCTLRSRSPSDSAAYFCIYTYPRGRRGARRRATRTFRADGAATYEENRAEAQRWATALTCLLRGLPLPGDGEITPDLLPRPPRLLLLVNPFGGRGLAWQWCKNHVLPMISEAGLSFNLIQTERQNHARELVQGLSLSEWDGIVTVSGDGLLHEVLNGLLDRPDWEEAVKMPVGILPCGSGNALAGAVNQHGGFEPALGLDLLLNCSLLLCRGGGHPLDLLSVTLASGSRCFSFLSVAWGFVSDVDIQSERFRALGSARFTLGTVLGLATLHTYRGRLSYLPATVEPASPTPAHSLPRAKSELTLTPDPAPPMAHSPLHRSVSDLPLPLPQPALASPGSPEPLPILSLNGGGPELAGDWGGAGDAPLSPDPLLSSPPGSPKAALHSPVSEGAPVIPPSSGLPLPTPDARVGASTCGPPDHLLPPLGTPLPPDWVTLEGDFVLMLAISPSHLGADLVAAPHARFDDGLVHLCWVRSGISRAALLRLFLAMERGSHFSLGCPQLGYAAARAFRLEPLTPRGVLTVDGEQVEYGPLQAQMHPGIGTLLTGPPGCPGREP
# [3] = biological target: T1, Sphingosine kinase 2 (Homo sapiens); conditions: at 1 µM
# [4] = biological target: Casein kinase II subunit alpha (Homo sapiens) (UniProt P68400); conditions: at 0.1 µM
# [5] = biological target: Casein kinase II subunit alpha (Homo sapiens) (UniProt P68400); conditions: at 1 µM
# [6] = biological target: T2, Inhibitor of nuclear factor kappa-B kinase subunit alpha (Homo sapiens) (UniProt O15111); conditions: at 0.1 µM
# T2 sequence (whole entry): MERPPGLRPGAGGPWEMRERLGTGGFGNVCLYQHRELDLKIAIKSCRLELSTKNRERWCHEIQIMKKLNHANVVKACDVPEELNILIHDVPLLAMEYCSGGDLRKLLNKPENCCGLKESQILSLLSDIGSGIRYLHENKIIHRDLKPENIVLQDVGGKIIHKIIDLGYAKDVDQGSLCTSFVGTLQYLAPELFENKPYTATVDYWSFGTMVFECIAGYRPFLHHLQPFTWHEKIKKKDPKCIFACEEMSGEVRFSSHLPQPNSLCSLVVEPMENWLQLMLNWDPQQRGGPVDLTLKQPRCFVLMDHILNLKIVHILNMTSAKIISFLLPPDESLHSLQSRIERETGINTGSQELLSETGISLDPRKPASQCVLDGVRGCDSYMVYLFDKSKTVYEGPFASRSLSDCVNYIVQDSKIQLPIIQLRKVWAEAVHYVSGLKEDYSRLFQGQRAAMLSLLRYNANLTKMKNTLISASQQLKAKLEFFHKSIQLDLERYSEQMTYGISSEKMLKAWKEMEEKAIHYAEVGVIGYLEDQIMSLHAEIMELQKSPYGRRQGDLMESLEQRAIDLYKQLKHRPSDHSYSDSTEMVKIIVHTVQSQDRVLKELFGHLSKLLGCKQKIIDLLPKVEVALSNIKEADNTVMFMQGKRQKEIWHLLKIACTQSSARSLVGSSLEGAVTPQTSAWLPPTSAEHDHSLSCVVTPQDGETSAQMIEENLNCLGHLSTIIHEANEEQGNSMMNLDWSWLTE
# [7] = biological target: T2, Inhibitor of nuclear factor kappa-B kinase subunit alpha (Homo sapiens); conditions: at 1 µM
# [8] = biological target: T3, Inhibitor of nuclear factor kappa-B kinase subunit beta (Homo sapiens) (UniProt O14920); conditions: at 0.1 µM
# T3 sequence (whole entry): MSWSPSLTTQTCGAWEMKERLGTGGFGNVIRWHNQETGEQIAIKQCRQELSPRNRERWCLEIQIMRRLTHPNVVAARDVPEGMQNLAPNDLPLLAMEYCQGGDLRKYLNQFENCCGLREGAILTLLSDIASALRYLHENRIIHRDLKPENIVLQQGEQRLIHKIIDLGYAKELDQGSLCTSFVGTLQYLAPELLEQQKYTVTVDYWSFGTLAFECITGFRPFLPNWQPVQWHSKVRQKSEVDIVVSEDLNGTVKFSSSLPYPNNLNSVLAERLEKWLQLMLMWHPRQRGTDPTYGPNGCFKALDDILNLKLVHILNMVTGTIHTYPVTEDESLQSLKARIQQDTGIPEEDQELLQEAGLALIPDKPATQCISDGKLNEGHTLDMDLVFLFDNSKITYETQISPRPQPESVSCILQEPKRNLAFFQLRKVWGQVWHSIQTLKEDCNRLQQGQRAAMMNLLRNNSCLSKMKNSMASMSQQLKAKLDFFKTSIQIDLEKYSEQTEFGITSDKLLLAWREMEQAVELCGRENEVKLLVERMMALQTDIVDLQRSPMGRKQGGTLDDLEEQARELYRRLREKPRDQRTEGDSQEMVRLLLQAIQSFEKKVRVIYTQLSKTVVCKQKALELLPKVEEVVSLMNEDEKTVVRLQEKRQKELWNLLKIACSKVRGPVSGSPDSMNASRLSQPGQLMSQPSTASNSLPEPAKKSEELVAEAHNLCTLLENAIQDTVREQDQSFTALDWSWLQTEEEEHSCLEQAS
# [9] = biological target: T3, Inhibitor of nuclear factor kappa-B kinase subunit beta (Homo sapiens); conditions: at 1 µM
# [10] = biological target: T4, Inhibitor of nuclear factor kappa-B kinase subunit epsilon (Homo sapiens) (UniProt Q14164); conditions: at 0.1 µM;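 further: mean inhibition of IKKε reported, from the GSK PKIS dataset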
# T4 sequence (whole entry): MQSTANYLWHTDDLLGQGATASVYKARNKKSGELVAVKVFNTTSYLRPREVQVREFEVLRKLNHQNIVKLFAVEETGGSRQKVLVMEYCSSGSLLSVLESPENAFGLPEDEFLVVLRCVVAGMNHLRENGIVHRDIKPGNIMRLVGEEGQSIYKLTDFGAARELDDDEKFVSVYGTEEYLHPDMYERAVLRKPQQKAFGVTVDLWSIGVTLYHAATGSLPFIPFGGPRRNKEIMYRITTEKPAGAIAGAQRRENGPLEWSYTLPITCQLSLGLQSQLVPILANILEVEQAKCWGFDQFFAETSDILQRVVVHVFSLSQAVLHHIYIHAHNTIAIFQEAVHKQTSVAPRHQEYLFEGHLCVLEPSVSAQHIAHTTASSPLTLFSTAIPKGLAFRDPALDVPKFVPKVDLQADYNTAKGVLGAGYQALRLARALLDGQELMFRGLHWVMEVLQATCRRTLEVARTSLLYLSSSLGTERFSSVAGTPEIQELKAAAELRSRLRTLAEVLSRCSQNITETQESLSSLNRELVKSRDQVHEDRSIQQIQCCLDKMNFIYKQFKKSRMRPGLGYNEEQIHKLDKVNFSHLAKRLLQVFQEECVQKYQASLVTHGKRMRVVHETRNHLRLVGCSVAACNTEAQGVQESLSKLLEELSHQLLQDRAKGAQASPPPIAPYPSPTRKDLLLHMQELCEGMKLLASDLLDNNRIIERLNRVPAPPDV
# Casein kinase II subunit alpha (Homo sapiens), sequence (P68400 whole entry, looked up): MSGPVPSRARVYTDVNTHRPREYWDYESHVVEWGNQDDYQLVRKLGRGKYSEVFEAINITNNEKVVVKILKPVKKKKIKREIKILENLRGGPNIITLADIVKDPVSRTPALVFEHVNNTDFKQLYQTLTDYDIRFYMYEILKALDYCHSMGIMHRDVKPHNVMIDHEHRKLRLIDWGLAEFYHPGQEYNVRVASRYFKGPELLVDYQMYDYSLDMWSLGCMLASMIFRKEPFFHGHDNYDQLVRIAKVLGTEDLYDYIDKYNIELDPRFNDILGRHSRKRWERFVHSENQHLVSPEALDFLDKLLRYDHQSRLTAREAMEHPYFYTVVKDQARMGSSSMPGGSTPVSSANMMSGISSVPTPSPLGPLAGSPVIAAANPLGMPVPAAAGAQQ
# Sphingosine kinase 1 (Homo sapiens), sequence (Q9NYA1 whole entry): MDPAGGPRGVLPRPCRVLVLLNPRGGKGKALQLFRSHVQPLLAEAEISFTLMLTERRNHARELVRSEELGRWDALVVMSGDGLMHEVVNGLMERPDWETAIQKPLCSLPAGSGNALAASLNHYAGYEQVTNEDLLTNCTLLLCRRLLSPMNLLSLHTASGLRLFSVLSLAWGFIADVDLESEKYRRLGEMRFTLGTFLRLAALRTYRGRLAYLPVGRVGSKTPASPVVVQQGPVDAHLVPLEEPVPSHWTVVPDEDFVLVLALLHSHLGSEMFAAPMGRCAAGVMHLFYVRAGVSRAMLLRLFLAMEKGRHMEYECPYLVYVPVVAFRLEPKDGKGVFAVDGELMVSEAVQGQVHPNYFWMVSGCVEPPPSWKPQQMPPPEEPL
compound,measurement,setting,value
CCCN1CCC(Oc2cc(Nc3nc(Nc4cccc(F)c4C(N)=O)c4cc[nH]c4n3)c(OC)cc2Cl)CC1,inhibition,[1],0.63%
same,inhibition,[2],-0.36%
same,inhibition,[3],0.09%
same,inhibition,[4],0.96%
same,inhibition,[5],7.7%
same,inhibition,[6],-0.06%
same,inhibition,[7],-9.18%
same,inhibition,[8],-1.77%
same,inhibition,[9],-4.88%
same,inhibition,[10],-2.26%
